# Data from PubChem BioAssay.
# “And” between values parts separate entries of the source, which are not always exact repeats. Identical values can stand only once. The source made the active and inactive calls. Cut-off read from the data, not from the text of the source, unless noted: active = inhibition above about 80%; inactive = the rest.
# How the values were obtained:
# [1] = growth inhibition, single agents and combos, HTB85, cell-based, BGB or cisplatin IC20 combos, synergistic combos for chromothripsis tumors (AID 1671453); conditions: HTB85 osteosarcoma cells, drug combinations, stronger effect = higher value;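 note: cells exposed for 96 hours before readout; 0% = vehicle DMSO and 100% = high DMSO killing control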
# [2] = growth inhibition, single agents and combos, CRL2098, cell-based, BGB or cisplatin IC20 combos, synergistic combos for chromothripsis tumors (AID 1671454); conditions: CRL2098 osteosarcoma cells, drug combinations, stronger effect = higher value;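 note: cells exposed for 96 h before readout; 0% = vehicle DMSO and 100% = killing by high DMSO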
# [3] = growth inhibition, single agents and combos, HD-MB03, cell-based, BGB or cisplatin IC20 combos, synergistic combos for chromothripsis tumors (AID 1671455; in the data active = inhibition above about 83%;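 note: 0% = vehicle DMSO and 100% = high DMSO as cytotoxic control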); conditions: HD-MB03 medulloblastoma cells, stronger effect = higher value
# [4] = growth inhibition, single agents and combos, UWB1.289, cell-based, BGB or cisplatin combos, synergistic combos for chromothripsis tumors (AID 1671456); conditions: UWB1.289 ovarian carcinoma cells, stronger effect = higher value;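 note: cells exposed to compound for four days; 0% = vehicle DMSO and 100% = killing by high DMSO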
# [5] = growth inhibition, single agents and combos, LFS_MB_2R, cell-based, cisplatin combos, synergistic combos for chromothripsis tumors (AID 1671457); conditions: LFS_MB_2R medulloblastoma cells, stronger effect = higher value;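 note: cells exposed to compound for four days before readout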
# [6] = growth inhibition, MDA-MB-436, cell-based, BGB or cisplatin combos, synergistic combos for chromothripsis tumors (AID 1671458; call rule not given here;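 note: cells exposed for 96 hours; 0% = vehicle DMSO and 100% = killing by high DMSO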); conditions: MDA-MB-436 breast carcinoma growth inhibition, drug combinations, stronger effect = higher value
# [7] = UWB1.289_BRCA1 ovarian cancer growth, cell-based, BGB or cisplatin combinations (AID 1671459); conditions: UWB1.289 BRCA1 ovarian carcinoma, drug combinations, stronger effect = higher value
# [8] = drug combination toxicity in non-malignant astrocytes – cell-based, BGB or cisplatin IC20 combos, cytotoxicity control for chromothriptic childhood tumor combination screen (AID 1671460); conditions: Human astrocytes, viability inhibition, drug combinations, at 0.5 µM, stronger effect = higher value;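 note: cells exposed to compounds for 96 hours before viability readout; 0% = vehicle and 100% = killing control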
# [9] = BT084 cell growth, single and combined drugs, ICGC_MB145, cisplatin and BGB IC40 combos (AID 1671461); conditions: BT084 medulloblastoma cells, drug combinations, stronger effect = higher value;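 note: cells exposed to drugs for 96 hours; 0% = vehicle DMSO and 100% = high DMSO full killing control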
# [10] = RCMB18 cell growth, single agent and combined, cisplatin and BGB IC40 combos (AID 1671462); conditions: RCMB18 medulloblastoma cells, stronger effect = higher value;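 note: cells exposed to compound for four days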
# [11] = CRL1545 cell growth, single agent and combined, cisplatin and BGB IC20 combos (AID 1671464); conditions: CRL1545 osteosarcoma cells, stronger effect = higher value;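 note: cells exposed to compound for 96 hours before readout; 0% = vehicle DMSO and 100% = high DMSO killing control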
# [12] = compounds altering viability of human ES cells (AID 493140; call rule not given here;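 note: cells exposed to compounds for four days before counting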); conditions: human embryonic stem cell survival screen; stronger effect = higher value
# [13] = P. berghei load reduction in hepatocytes – cell-based, HepG2, luciferase luminescence, HepG2 viability, primary screen (AID 624349; in the data active = parasite load remaining mostly below about 12%, no sharp cut-off; inactive = mostly above about 10%;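 note: 100% = mean of DMSO negative control wells on the same plate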); conditions: P. berghei liver stage in HepG2, luciferase luminescence, concentration not given here; parasite load remaining: stronger effect = lower value; viability: measured here: HepG2 viability without parasites
# [14] = viability loss with induced miR-34 in A549 – imaging, A549 dox-inducible miR-34, nuclei and caspase counts, primary screen (AID 1347080;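 active = compounds whose cell count with miR-34 switched on is under 0.7 times the count with it off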); conditions: A549 miR-34 inducible, Hoechst nuclei count, 48 h
# [15] = MELAS cybrid and Rieske KO viability enhancers – cell-based, MELAS cybrids, Rieske KO mouse fibroblasts, CellTiter-Glo, primary screen (AID 1508586;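 active = mean z-score across replicates of 1.96 or higher in either the MELAS or the Rieske mutant cell line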;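 note: z relative to plate mean and SD of compound and empty wells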); conditions: low glucose
# [16] = growth inhibition, single agent or in combination, cell-based, chromothripsis tumors, cisplatin or BGB combos (AID 1671449); conditions: LFS_MB_P medulloblastoma cells;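 note: cells exposed for 96 hours; 0% = vehicle DMSO and 100% = killing by high DMSO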
# [17] = growth inhibition, single agent and combos, cell-based, chromothripsis tumors, cisplatin or BGB combos (AID 1671450); conditions: HDN33 neuroblastoma cells, stronger effect = higher value;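 note: cells exposed to compound for four days; 0% = vehicle DMSO and 100% = cell killing by high DMSO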
# [18] = growth inhibition, single agents and combos, ICB984, cell-based, cisplatin or BGB combos, synergistic combos for chromothripsis tumors (AID 1671451; call rule not given here;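 note: cells exposed for 96 hours before readout; 0% = vehicle DMSO and 100% = killing by high DMSO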); conditions: ICB984 medulloblastoma cells, drug combinations, stronger effect = higher value
# [19] = growth inhibition, single agents and combos, LFS_MB_1R, cell-based, cisplatin or BGB combos, synergistic combos for chromothripsis tumors (AID 1671452); conditions: LFS_MB_1R medulloblastoma cells, stronger effect = higher value;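 note: cells exposed for 96 hours before readout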
# [20] = measured here: with BGB IC20, at 0.5 µM
# [21] = measured here: with BGB IC20, at 5 µM
# [22] = measured here: with cisplatin IC20, at 0.5 µM
# [23] = measured here: with cisplatin IC20, at 5 µM
# [24] = measured here: combination with BGB at IC20, at 0.5 µM
# [25] = measured here: combination with cisplatin at IC20, at 0.5 µM
# [26] = measured here: combo with BGB at IC20, at 0.5 µM
# [27] = measured here: combo with cisplatin at IC20, at 0.5 µM
# [28] = measured here: inhibition with BGB combination, at 0.05 µM
# [29] = measured here: inhibition with cisplatin combination, at 0.05 µM
# [30] = measured here: combination with cisplatin, at 0.5 µM
# [31] = measured here: combination with cisplatin, at 5 µM
# [32] = measured here: BGB combination, at 0.5 µM
# [33] = measured here: BGB combination, at 5 µM
# [34] = measured here: cisplatin combination, at 0.5 µM
# [35] = measured here: cisplatin combination, at 5 µM
# [36] = BGB combination, concentration series, at 5 µM
# [37] = cisplatin combination, concentration series, at 5 µM
# [38] = measured here: combo with BGB IC20
# [39] = measured here: combo with cisplatin IC20
# [40] = cisplatin combination, at 0.5 µM
# [41] = measured here: BGB IC40 combination 0.05 uM, at 0.05 µM
# [42] = measured here: BGB IC40 combination, at 0.05 µM
# [43] = measured here: with BGB IC20 combination, at 0.5 µM
# [44] = measured here: with cisplatin IC20 combination, at 0.5 µM
# [45] = stronger effect = lower value, cell number ratio, induced over uninduced
# [46] = measured here: relative caspase fold change +Dox/-Dox
# [47] = measured here: total cells with miR-34 induction, stronger effect = lower value
# [48] = measured here: total cells without miR-34 induction
# [49] = MELAS cybrid survival, CellTiter-Glo 48 h, stronger effect = higher value
# [50] = Rieske KO mouse fibroblast survival, CellTiter-Glo 72 h
# [51] = measured here: combination with BGB IC40, at 0.05 µM
smiles,measurement,setting,value
O=C(O)c1cc2cccc([N+](=O)[O-])c2[nH]1,inhibition,[1]; at 0.5 µM,-15.9% (inactive)
same,inhibition,[1]; [20],-41.2%
same,inhibition,[1]; [21],-22.3%
same,inhibition,[1]; [22],-7.91%
same,inhibition,[1]; [23],-2.59%
same,inhibition,"[1]; single agent, at 5 µM",-17.2%
same,inhibition,[2]; at 0.5 µM,-68.3% (inactive)
same,inhibition,[2]; [24],-23.9%
same,inhibition,[2]; [25],-78.8%
same,inhibition,[3]; at 0.5 µM,-5.12% (inactive)
same,inhibition,[3]; [26],-8.83%
same,inhibition,[3]; [27],1.4%
same,inhibition,[4]; at 0.5 µM,-15.9% (inactive)
same,inhibition,[4]; [28],-35.8%
same,inhibition,[4]; [29],40%
same,inhibition,[5]; at 0.5 µM,-32% (inactive)
same,inhibition,[5]; [30],-28.5%
same,inhibition,[5]; [31],-29.3%
same,inhibition,[6]; at 0.5 µM,-23.3% (inactive)
same,inhibition,[6]; [32],-25%
same,inhibition,[6]; [33],-42.9%
same,inhibition,[6]; [34],-25.6%
same,inhibition,[6]; [35],-40.6%
same,inhibition,[7]; [36],-18.8%
same,inhibition,[7]; at 0.5 µM,-21.8% (inactive)
same,inhibition,[7]; [37],-8.12%
same,inhibition,[8],-16% (inactive)
same,inhibition,[8]; [38],-13.8%
same,inhibition,[8]; [39],-5.7%
same,inhibition,[9]; at 0.5 µM,-15.5% (inactive)
same,inhibition,[9]; [40],-11.3%
same,inhibition,"[9]; cisplatin combination, at 5 µM",-2.07%
same,inhibition,[9]; [41],-9.88%
same,inhibition,"[9]; single agent, at 5 µM",-23.7%
same,inhibition,[10]; at 0.5 µM,-11.6% (inactive)
same,inhibition,"[10]; cisplatin combo, at 5 µM",27.1%
same,inhibition,[10]; [42],-14.6%
same,inhibition,[10]; [30],5.09%
same,inhibition,"[10]; single agent, at 5 µM",-41.3%
same,inhibition,[11]; at 0.5 µM,-22.4% (inactive)
same,inhibition,[11]; [43],-10%
same,inhibition,[11]; [44],-28.5%
same,inhibition,"[11]; single agent, at 0.05 µM",22.7%
same,inhibition,"[11]; single agent, at 5 µM",-25.9%
C=CCOc1ccccc1OCC(O)CNC(C)C (configuration not stated),survival,[12],7.17 (inactive)
same,parasite load remaining,[13],73.5% (inactive)
same,viability,[13],76.9%
same,fold change,[14]; [45],0.94 (inactive)
same,fold change,[14]; [46],0.727
same,cell count,[14]; [47],9530
same,cell count,[14]; [48],10100
same,z-score,[15]; [49],0.73 (inactive)
same,z-score,[15]; [50],0.111
O=c1[nH]cnc2c1ncn2C1OC(CO)C(O)C1O (configuration not stated),fold change,[14]; [45],0.971 (inactive)
same,fold change,[14]; [46],0.634
same,cell count,[14]; [47],8460
same,cell count,[14]; [48],8710
same,z-score,[15]; [49],-0.214 (inactive)
same,z-score,[15]; [50],-0.0718
same,inhibition,"[16]; at 0.5 µM, stronger effect = higher value",-10.7% (inactive) and -25.9% (inactive)
same,inhibition,"[16]; measured here: combination with BGB IC20, at 0.005 µM",-29.2% and -10.3%
same,inhibition,"[16]; measured here: combination with BGB IC40, at 0.005 µM",-37.9% and -36.7%
same,inhibition,[16]; [51],-34.2% and -41.2%
same,inhibition,"[16]; measured here: combination with cisplatin, at 0.5 µM, stronger effect = higher value",-24.2% and -36.9%
same,inhibition,"[16]; measured here: combination with cisplatin, at 5 µM, stronger effect = higher value",-32.2% and -50.7%
same,inhibition,"[17]; BGB combo, at 5 µM",-71.8% and -17.3%
same,inhibition,[17]; at 0.5 µM,-41% (inactive) and -8.53% (inactive)
same,inhibition,"[17]; cisplatin combo, at 5 µM",-53.5% and 3.12%
same,inhibition,[17]; [43],-43% and -17%
same,inhibition,[17]; [44],-29.3% and -1.72%
same,inhibition,"[17]; single agent, at 5 µM",-56.1% and -7.95%
same,inhibition,"[18]; BGB IC20 combo, at 0.005 µM",-8.62% and -21.3%
same,inhibition,"[18]; BGB IC40 combo, at 0.005 µM",-26.4% and -10.8%
same,inhibition,"[18]; BGB IC40 combo, at 0.05 µM",-29.3% and -11.3%
same,inhibition,[18]; at 0.5 µM,-22.2% (inactive) and -24.4% (inactive)
same,inhibition,"[18]; cisplatin combo, at 0.05 µM",-36% and -15.3%
same,inhibition,"[18]; cisplatin combo, at 0.5 µM",-33.9% and -9.22%
same,inhibition,"[18]; cisplatin combo, at 5 µM",-24.4% and -48%
same,inhibition,"[18]; measured here: 5 uM single agent, at 5 µM",-3.92% and -14.5%
same,inhibition,[19]; at 0.5 µM,-44.3% (inactive) and -17.7% (inactive)
same,inhibition,[19]; [51],-7.53% and -27.6%
same,inhibition,[19]; [30],-65.5% and -12.7%
same,inhibition,[19]; [31],-61.2% and -68.6%
same,inhibition,[1]; at 0.5 µM,-33.2% (inactive) and -8.83% (inactive)
same,inhibition,[1]; [20],-29.3% and -11.2%
same,inhibition,[1]; [21],-15.9% and -25.5%
same,inhibition,[1]; [22],-32% and -10.1%
same,inhibition,[1]; [23],-20.2% and -47.1%
same,inhibition,"[1]; single agent, at 5 µM",-29.3% and -10.1%
same,inhibition,[2]; at 0.5 µM,-90% (inactive) and -56.6% (inactive)
same,inhibition,[2]; [24],-87.4% and -18.5%
same,inhibition,[2]; [25],-101% and -96.8%
same,inhibition,[3]; at 0.5 µM,-22.6% (inactive) and -12.7% (inactive)
same,inhibition,[3]; [26],-22.7% and -11.5%
same,inhibition,[3]; [27],-27.8% and -18.3%
same,inhibition,[4]; at 0.5 µM,-11.2% (inactive) and -3.6% (inactive)
same,inhibition,[4]; [28],-39.3% and 0.127%
same,inhibition,[4]; [29],-26% and -16.8%
same,inhibition,[5]; at 0.5 µM,-25.5% (inactive) and -18.4% (inactive)
same,inhibition,[5]; [30],-31.3% and -25.6%
same,inhibition,[5]; [31],-22.2% and -17.4%
same,inhibition,[6]; at 0.5 µM,-21.2% (inactive) and -4.5% (inactive)
same,inhibition,[6]; [32],-24.8% and -4.38%
same,inhibition,[6]; [33],-28.5% and -13.8%
same,inhibition,[6]; [34],-29.8% and -11.4%
same,inhibition,[6]; [35],-15.5% and -7.72%
same,inhibition,[7]; [36],-23.4% and 11.7%
same,inhibition,[7]; at 0.5 µM,-19.3% (inactive) and -1.78% (inactive)
same,inhibition,[7]; [37],-16.4% and -23.2%
same,inhibition,[8],3.07% (inactive) and 14% (inactive)
same,inhibition,[8]; [38],13.9% and 6.47%
same,inhibition,[8]; [39],-4.13% and 24.5%
same,inhibition,[9]; at 0.5 µM,-1.88% (inactive) and -23.7% (inactive)
same,inhibition,[9]; [40],-2.01% and -52.6%
same,inhibition,"[9]; cisplatin combination, at 5 µM",-202% and -23.5%
same,inhibition,[9]; [41],-22.8% and -31.6%
same,inhibition,"[9]; single agent, at 5 µM",-16.1% and -9.19%
same,inhibition,[10]; at 0.5 µM,-14.6% (inactive) and -17.6% (inactive)
same,inhibition,"[10]; cisplatin combo, at 5 µM",-27.4% and -4.56%
same,inhibition,[10]; [42],-8.27% and -1.88%
same,inhibition,[10]; [30],-12.7% and -17.5%
same,inhibition,"[10]; single agent, at 5 µM",-19.5% and -20.5%
same,inhibition,[11]; at 0.5 µM,-5.83% (inactive) and -5.48% (inactive)
same,inhibition,[11]; [43],-50.4% and -16.7%
same,inhibition,[11]; [44],15.1% and -1.52%
same,inhibition,"[11]; single agent, at 0.05 µM",-48.7% and 14.4%
same,inhibition,"[11]; single agent, at 5 µM",-40.4%
